From PubChem BioAssay AID686979 (National Center for Advancing Translational Sciences (NCATS), 2013) come the findings set out here.

In all, about 420,000 compounds went through this assay and about 50,000 (12%) were called active. Entries that show only a call come without a potency. Another 26% or so got no clear call; they are omitted. Calls follow the shape of the dose curve; as a rule, active = well fitted inhibition curve with a large enough effect; inconclusive = small, poorly fitted or top-dose-only effect; inactive = flat fitted curve, though single readings scatter. This excerpt belongs to a sample that is enriched for actives.
Potency is read from the fitted curve at half-maximal effect.

The nature of this assay: qHTS for Inhibitors of human tyrosyl-DNA phosphodiesterase 1 (TDP1): qHTS in cells in presence of CPT. Also: nearly all actives have a fitted effect of over 55% in size. As to conditions: chicken DT40 Tdp1-/-;hTDP1 cells + 20 nM CPT, ATP luminescence, 48 h; series mostly up to 46.2 µM. The gist of the method: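 Chicken DT40 Tdp1-/- cells stably complemented with human TDP1 were seeded at 400 cells/well in medium containing 20 nM camptothecin, exposed to pin-transferred compounds, and grown at 37 °C for at least 48 hr. Viability was read as ATP luminescence.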
Turning to `O=C(N/N=C/c1c[nH]c2ccccc12)c1ccccc1O`, the Potency result is “inactive”.

`CC(NC(=O)c1ccc(S(=O)(=O)Nc2ccccc2)cc1)c1ccc(S(N)(=O)=O)cc1` (stereo not given): the Potency entry is “inactive”.

As to `O=C(c1ccc2c(c1)OCO2)N1CCOCC1`, the Potency result is “inactive”.

As to `CCCC(=O)N1CCN(c2nc3c(OC)ccc(C)c3s2)CC1`, the Potency entry was “inactive”.

Consider `CCc1ccc(S(=O)(=O)NCC(O)COc2ccc(OC)cc2)cc1` (stereo not given), for which the Potency entry was “inactive”.

On to `O=C(NC1CC1)C1CCCN(C(=O)NC2CCCCC2)C1` (stereo not given), for which the Potency result was “inactive”.

As to `Cc1ccc(CN(Cc2cccnc2)C(=S)Nc2cc(Cl)ccc2C)cc1`, the Potency is 13 µM (active).

With `O=C(c1cnccn1)N1CCN(S(=O)(=O)c2cccc(Cl)c2)CC1`, the Potency entry was “inactive”.

Consider `Cc1ccc(C(=O)O)cc1N1C(=O)CCCC1=O`, for which the Potency entry was “inactive”.

Take `COc1ccc(CCNC(=O)CCCCCNC(=O)N2CCn3c2nc2ccccc23)cc1OC`: the Potency result is “inactive”.

As to `Cc1ccc(-c2nnc(SCc3ccccc3C)o2)cc1`, the Potency entry was “inactive”.

`CCOc1ccc(N2CC(C(=O)N/N=C/c3sccc3C)CC2=O)cc1` (stereo not given): the Potency entry is “inactive”.

For the molecule `Oc1ccccc1C=NC1CCCCC1N=Cc1ccccc1O` (stereo not given), the Potency entry was “inactive”.

In the case of `COc1ccc2c(c1)c(=Cc1ccc(N(C)C)cc1)c1cc(-c3ccccc3)[n+](C)n12`, the Potency was 0.92 µM (active).

In the case of `CCOCCCNC(=O)C(NC(=O)CNC(=O)c1ccccc1)c1ccc(OC)cc1` (stereo not given), the Potency entry is “inactive”.

In the case of `CSC(=S)N/N=C/c1c[nH]c2ccccc12`, the Potency is 0.651 µM (active).

With `CCCNC(=O)C1(C)CCN1C(=O)Cc1ccc(-c2ccccc2)cc1` (stereo not given), the Potency is 16.4 µM (active).

For `Cn1nc(C(F)(F)F)c2cc(NC(=O)OCC(C)(C)C)sc21`, the Potency entry is “inactive”.

In the case of `Cc1cc2nc(NC(=O)c3ccc(S(=O)(=O)N4CCOCC4)cc3)sc2cc1C`, the Potency result was “inactive”.

As for `CCN1C(=O)[C@H]2[C@@H](c3ccccc3)N[C@]3(CCCN(Cc4ccc(C)cc4)C3=O)[C@H]2C1=O`, the Potency entry was “inactive”.

For the molecule `COc1ccc(S(=O)(=O)N2CCOC23CCN(S(=O)(=O)c2ccc([N+](=O)[O-])cc2)CC3)cc1`, the Potency was 11.6 µM (active).

With `COCCn1c(=S)[nH]c2cc(C(=O)NCCc3ccc(OC)c(OC)c3)ccc2c1=O`, the Potency result was “inactive”.

With `CS(=O)(=O)c1ccccc1C(=O)Nc1ccc2sccc2c1`, the Potency entry is “inactive”.

In the case of `COc1ccc(C(=O)N/N=C2\CCS(=O)(=O)c3ccc(F)cc32)cc1OC`, the Potency was 18.4 µM (active).

In the case of `O=C1NCC(Nc2ccccc2)C(=O)N1` (stereo not given), the Potency entry is “inactive”.

Consider `CCCCN(C)c1ccc([N+](=O)[O-])cc1`, for which the Potency entry was “inactive”.

With `COc1cccc(NC(=O)NCCN2CCCCC2)c1`, the Potency result is “inactive”.

Regarding `Cc1ccc(C(=O)COC(=O)c2cccc(N3C(=O)c4c(C)nc5ccccc5c4C3=O)c2)cc1C`, the Potency result is “inactive”.

On to `CCc1ccccc1OCC(=O)Nc1ccc(C)c(S(=O)(=O)N2CCCCCC2)c1`, for which the Potency was 14.6 µM (active).

Take `CCOC(=O)N1CCN(C(c2ccnc3ccccc23)c2nnnn2-c2c(C)cccc2C)CC1` (stereo not given): the Potency result was “inactive”.

Consider `Nc1ccn(CC(=O)N2CCN(c3ccccn3)CC2)c(=O)n1`, for which the Potency result is “inactive”.

For the molecule `CCc1ccccc1NC(=O)[C@@H]1CCC(=O)N1C1OC(=O)c2c1ccc(OC)c2OC` (stereo not given in full), the Potency entry was “inactive”.

`Cc1ccnc(SCC(=O)Nc2cccc(S(=O)(=O)N3CCOCC3)c2)n1`: the Potency entry is “inactive”.

For `O=C(CNC(=O)c1ccccc1)Oc1ccc([N+](=O)[O-])cc1`, the Potency result was “inactive”.

In the case of `CCCOc1ccc(/C=N/NC(=O)C2CC2)c(OCCC)c1`, the Potency entry is “inactive”.

For the molecule `COC(=O)c1ccc(CSc2nc3ccccc3c(=O)n2-c2cccc(OC)c2)o1`, the Potency was 20.6 µM (active).

With `COc1ccc(/C=C2\SC(=S)N(CCC(=O)Nc3ccccn3)C2=O)cc1OC`, the Potency entry is “inactive”.

Regarding `Cc1cccc(C)c1NC(=O)CN(C)C(=O)CCC(=O)c1ccccc1`, the Potency entry is “inactive”.

As to `CN(C(=O)COC(=O)CCCc1c[nH]c2ccccc12)c1c(N)n(Cc2ccccc2)c(=O)[nH]c1=O`, the Potency entry is “inactive”.

Regarding `O=C(N/N=C/c1cccnc1)c1cc2ccccc2cc1O`, the Potency result was “inactive”.

Regarding `COc1ccc(/C=C2\CCc3ccccc3C2=O)c(OC)c1OC`, the Potency is 23.1 µM (active).

Regarding `CC(=O)NCCC(=O)Nc1cc(S(=O)(=O)N2CCCCC2)ccc1Oc1cccc(C)c1`, the Potency result was “inactive”.

For `CCc1ccc([C@@H]2CC(=O)[C@@H]3CN(S(=O)(=O)c4ccc(C)cc4)[C@H](c4ccc(Cl)cc4)C[C@@H]3N2S(=O)(=O)c2ccc(C)cc2)cc1`, the Potency entry is “inactive”.

For the molecule `CCOc1ccc(CCNC(=O)CN2C(=O)NC3(CCc4ccccc43)C2=O)cc1OCC` (stereo not given), the Potency result is “inactive”.

For `S=C(Nc1cccc(Cl)c1)Nc1ccc2cn[nH]c2c1`, the Potency result was “inactive”.

As to `COc1ccc(Cc2nnc(SCC(=O)Nc3ccc(C)c(C)c3)o2)cc1OC`, the Potency entry is “inactive”.

In the case of `CCOC(=O)c1cc2c(=O)n3ccccc3nc2n(CCCOC)c1=NC(=O)C(C)Oc1ccccc1` (stereo not given), the Potency entry is “inactive”.

In the case of `Cc1ccccc1-c1cc(C(=O)NCC2CC2)n(CC2CC(c3cccnc3)=NO2)n1` (stereo not given), the Potency entry was “inactive”.

Take `O=C(CC1C(=O)N(c2ccccc2)C(=O)N1CCc1cccs1)Nc1ccc(F)cc1` (stereo not given): the Potency entry was “inactive”.

On to `COc1ccc(C2=NN(C(C)=O)C(c3ccccc3)C2)cc1` (stereo not given), for which the Potency result is “inactive”.

Regarding `Cc1n[nH]c(=O)c2c(NC(=O)COC(=O)c3ncc(Cl)c(Cl)c3Cl)oc(C)c12`, the Potency entry was “inactive”.

For `Cc1ccc(OCCCC(=O)Nc2ccc(S(=O)(=O)Nc3cc(C)nc(C)n3)cc2)cc1`, the Potency result is “inactive”.

As to `Cc1ccnc(NS(=O)(=O)c2ccc(NC(=O)c3oc4ccccc4c3C)cc2)n1`, the Potency result is “inactive”.

Consider `Cc1cccnc1C(NC(=O)C1CCN(Cc2ccc(Cl)c(Cl)c2)CC1)c1ccc(Cl)cc1` (stereo not given), for which the Potency was 3.26 µM (active).

As to `Cc1cc(C)cc(N(CC(=O)NC2CCCC2)C(=O)CCC(=O)Nc2nccs2)c1`, the Potency result is “inactive”.

`c1ccc(CCc2ccccn2)cc1`: the Potency result was “inactive”.

Consider `COC(=O)C1=C(O)/C(=C/c2ccc(OCC(=O)Nc3ccccc3)cc2)N=C1C`, for which the Potency entry was “inactive”.

As to `CCCc1[nH]nc2c1C(c1c(C)nn(-c3ccccc3)c1Cl)C(C#N)=C(N)O2` (stereo not given), the Potency is 11.2 µM (active).

For `CCN1CCN(C(=O)N(Cc2ccc(Cl)cc2)S(=O)(=O)c2ccc(C)cc2)CC1`, the Potency result was “inactive”.

Regarding `CC(C)Nc1nnc(SCC(=O)/C=C2\N(C)c3ccccc3C2(C)C)s1`, the Potency was 16.4 µM (active).

As to `O=C(/C=C/c1cccc([N+](=O)[O-])c1)NCCSCc1ccco1`, the Potency result is “inactive”.

Regarding `CCOc1ccc(N(CC)C(=O)C2CCN(S(=O)(=O)c3cccc4nonc34)CC2)cc1`, the Potency result was “inactive”.

As to `CN(C(=O)CN1C(=O)/C(=C/c2ccc(Cl)cc2)SC1=S)C1CCS(=O)(=O)C1` (stereo not given), the Potency was 18.4 µM (active).

With `COc1ccc(CCn2c(=N)c(C(=O)NCC3CCCO3)cc3c(=O)n4cccc(C)c4nc32)cc1OC` (stereo not given), the Potency is 5.17 µM (active).

Take `COc1ccc(CCN(C)C(=O)C2CCCN(Cc3ccc(OC)c(OC)c3)C2)cc1OC` (stereo not given): the Potency result was “inactive”.
